# Compounds without any hit were thinned out: in the full panel of roughly 79,000, 15% have a hit. A number with no mark means an inactive call. Active and inactive are the calls of the source. Rule as the data show it: active = growth inhibition above about 70%; inactive = the rest.
# How the values were obtained:
# [1] = NCI Yeast Anticancer Drug Screen. Data for the rad52 strain (AID 147);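 also: 0% = growth of vehicle-treated control cultures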; conditions: S. cerevisiae rad52 mutant growth inhibition, hits give high values
# Procedure, shortened: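 Growth of repair-deficient yeast cells was compared between compound-treated and vehicle-treated cultures to give percent inhibition.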
# [2] = NCI Yeast Anticancer Drug Screen. Data for the wt1 strain (AID 149);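 also: 0% = growth of vehicle-treated wt1 cultures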; conditions: S. cerevisiae wt1 strain (SPY 50644) growth inhibition, hits give high values
# Procedure, shortened: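 Compounds are added to wt1 yeast cultures. Growth is then measured. Inhibition is expressed relative to vehicle-treated controls.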
# [3] = NCI Yeast Anticancer Drug Screen. Data for the rad50EPP+ strain (AID 151);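 also: 0% = growth of vehicle-treated control cultures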; conditions: S. cerevisiae rad50 mutant strain, hits give high values
# Procedure, shortened: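 Measured: growth inhibition of rad50EPP+ yeast. Reference: vehicle-treated controls. Screen uses strains with defined genetic alterations in DNA damage repair or cell cycle control.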
# [4] = NCI Yeast Anticancer Drug Screen. Data for the mgt1 strain (AID 153); conditions: S. cerevisiae mgt1 mutant growth inhibition, hits give high values
# Procedure, shortened: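 Compounds were applied to mgt1 mutant yeast, and growth was then compared against vehicle-treated control cultures to give percent inhibition.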
# [5] = NCI Yeast Anticancer Drug Screen. Data for the rad50 strain (AID 155);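 also: 0% = growth of vehicle-only cultures of the same strain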; conditions: S. cerevisiae rad50 strain growth inhibition, hits give high values
# Procedure, shortened: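 Inhibition values express reduced yeast growth in compound-treated cultures relative to vehicle-treated controls.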
# [6] = NCI Yeast Anticancer Drug Screen. Data for the mec2-1 strain (AID 157); conditions: S. cerevisiae mec2-1 strain, hits give high values
# Procedure, shortened: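 Compounds were applied to mec2-1 yeast cells. Their growth was then compared with that of vehicle-treated cultures to give growth inhibition.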
# [7] = NCI Yeast Anticancer Drug Screen. Data for the rad14 strain (AID 159);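 also: 0% = growth of vehicle-treated control cultures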; conditions: S. cerevisiae rad14 strain growth inhibition, hits give high values
# Procedure, shortened: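 A mutant yeast strain defective in DNA damage repair is treated with compound; inhibition of its growth is scored against untreated, vehicle-exposed cultures.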
# [8] = NCI Yeast Anticancer Drug Screen. Data for the sgs1 mgt1 strain (AID 161);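 also: 0% = growth of cultures given vehicle only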; conditions: S. cerevisiae sgs1 mgt1 strain, hits give high values
# Procedure, shortened: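 Yeast cells carrying a defined DNA-repair defect were exposed to test compounds. Growth inhibition was measured relative to vehicle-treated controls.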
# [9] = NCI Yeast Anticancer Drug Screen. Data for the CLN2oe strain (AID 163);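 also: 0% = growth of vehicle-only control cultures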; conditions: S. cerevisiae CLN2oe strain, hits give high values
# Procedure, shortened: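 Cells of an engineered yeast line with disturbed cell-cycle regulation are treated with compound. Inhibition of growth is then calculated relative to the vehicle-treated reference.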
# [10] = NCI Yeast Anticancer Drug Screen. Data for the cln2 rad14 strain (AID 165);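 also: 0% = growth equal to vehicle treated cultures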; conditions: S. cerevisiae cln2 rad14 strain, hits give high values
# Procedure, shortened: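 Strain: cln2 rad14 yeast, altered in cell cycle control and DNA damage repair. Read-out: growth inhibition vs vehicle.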
# [11] = NCI Yeast Anticancer Drug Screen. Data for the bub3 strain (AID 167); conditions: S. cerevisiae bub3 mutant strain, hits give high values
# Procedure, shortened: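 Steps: expose the mutant yeast strain to compound; grow alongside vehicle-treated cultures; measure growth; express inhibition against the vehicle cultures.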
# [12] = NCI Yeast Anticancer Drug Screen. Data for the wt2 strain (AID 169);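 also: 0% = growth of vehicle-treated yeast cultures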; conditions: S. cerevisiae wt2 strain growth inhibition, hits give high values
# Procedure, shortened: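 Growth of compound-treated yeast is measured and expressed as inhibition relative to vehicle-only controls.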
# [13] = NCI Yeast Anticancer Drug Screen. Data for the mlh1 strain (AID 171);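 also: 0% = growth of vehicle-treated control cultures of the same strain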; conditions: S. cerevisiae mlh1 strain growth inhibition, hits give high values
# Procedure, shortened: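 Test agents were incubated with yeast bearing a defined DNA damage repair or cell cycle control alteration; values are growth inhibition normalised to vehicle-treated cultures.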
# [14] = NCI Yeast Anticancer Drug Screen. Data for the sgs1 strain (AID 173);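 also: 0% = growth of vehicle-only control cultures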; conditions: S. cerevisiae sgs1 mutant, hits give high values
# Procedure, shortened: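 Strain with an altered DNA repair or cell cycle pathway exposed to compound. Growth then measured. Value = inhibition versus vehicle control.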
# [15] = NCI Yeast Anticancer Drug Screen. Data for the mlh1 rad18 strain (AID 175); conditions: S. cerevisiae mlh1 rad18 strain growth inhibition, hits give high values
# Procedure, shortened: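 A repair-deficient yeast strain is exposed to test compound, and growth is scored relative to vehicle-treated controls.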
# [16] = NCI Yeast Anticancer Drug Screen. Data for the rad18 strain (AID 177); conditions: S. cerevisiae rad18 mutant growth inhibition, hits give high values
# Procedure, shortened: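 DNA-repair-defective yeast; compound treatment; growth inhibition scored against vehicle.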
# [17] = at 5.0 µM (retest, dose inferred, filed as 0.5)
# [18] = at 50.0 µM (retest, dose inferred, filed as 5.0)
compound,measurement,setting,value
Cc1ccc(NC(=O)/C(Cl)=C(\Cl)C(=O)O)cc1C,growth inhibition,[1]; at 1.2 µM,2%
same,growth inhibition,[1]; at 3.7 µM,7%
same,growth inhibition,[1]; at 11.0 µM,42%
same,growth inhibition,[1]; at 33.0 µM,99% (active)
same,growth inhibition,[1]; at 100.0 µM,99% (active)
same,growth inhibition,[2]; at 1.2 µM,-2%
same,growth inhibition,[2]; at 3.7 µM,-3%
same,growth inhibition,[2]; at 11.0 µM,2%
same,growth inhibition,[2]; at 33.0 µM,88% (active)
same,growth inhibition,[2]; at 100.0 µM,98% (active)
same,growth inhibition,[3]; at 1.2 µM,6%
same,growth inhibition,[3]; at 3.7 µM,16%
same,growth inhibition,[3]; at 11.0 µM,77% (active)
same,growth inhibition,[3]; at 33.0 µM,99% (active)
same,growth inhibition,[3]; at 100.0 µM,99% (active)
same,growth inhibition,[4]; at 1.2 µM,4%
same,growth inhibition,[4]; at 3.7 µM,7%
same,growth inhibition,[4]; at 11.0 µM,22%
same,growth inhibition,[4]; at 33.0 µM,99% (active)
same,growth inhibition,[4]; at 100.0 µM,99% (active)
same,growth inhibition,[5]; at 1.2 µM,2%
same,growth inhibition,[5]; at 3.7 µM,7%
same,growth inhibition,[5]; [17],13%
same,growth inhibition,[5]; at 11.0 µM,38%
same,growth inhibition,[5]; at 33.0 µM,99% (active)
same,growth inhibition,[5]; [18],99% (active)
same,growth inhibition,[5]; at 50.0 µM,99.2% (active)
same,growth inhibition,[5]; at 100.0 µM,98% (active)
same,growth inhibition,[6]; at 1.2 µM,6%
same,growth inhibition,[6]; at 3.7 µM,10%
same,growth inhibition,[6]; [17],15%
same,growth inhibition,[6]; at 11.0 µM,24%
same,growth inhibition,[6]; at 33.0 µM,99% (active)
same,growth inhibition,[6]; [18],100% (active)
same,growth inhibition,[6]; at 50.0 µM,99.5% (active)
same,growth inhibition,[6]; at 100.0 µM,99% (active)
same,growth inhibition,[7]; at 1.2 µM,3%
same,growth inhibition,[7]; at 3.7 µM,6%
same,growth inhibition,[7]; at 11.0 µM,26%
same,growth inhibition,[7]; at 33.0 µM,99% (active)
same,growth inhibition,[7]; at 100.0 µM,99% (active)
same,growth inhibition,[8]; [17],21%
same,growth inhibition,[8]; [18],100% (active)
same,growth inhibition,[8]; at 50.0 µM,99.5% (active)
same,growth inhibition,[9]; at 1.2 µM,3%
same,growth inhibition,[9]; at 3.7 µM,4%
same,growth inhibition,[9]; at 11.0 µM,13%
same,growth inhibition,[9]; at 33.0 µM,96% (active)
same,growth inhibition,[9]; at 100.0 µM,99% (active)
same,growth inhibition,[10]; [17],8%
same,growth inhibition,[10]; [18],99% (active)
same,growth inhibition,[10]; at 50.0 µM,72% (active)
same,growth inhibition,[11]; at 1.2 µM,7%
same,growth inhibition,[11]; at 3.7 µM,5%
same,growth inhibition,[11]; [17],21%
same,growth inhibition,[11]; at 11.0 µM,20%
same,growth inhibition,[11]; at 33.0 µM,99% (active)
same,growth inhibition,[11]; [18],99% (active)
same,growth inhibition,[11]; at 50.0 µM,99.5% (active)
same,growth inhibition,[11]; at 100.0 µM,99% (active)
same,growth inhibition,[12]; at 1.2 µM,0%
same,growth inhibition,[12]; at 3.7 µM,2%
same,growth inhibition,[12]; at 11.0 µM,11%
same,growth inhibition,[12]; at 33.0 µM,97% (active)
same,growth inhibition,[12]; at 100.0 µM,99% (active)
same,growth inhibition,[13]; at 1.2 µM,1%
same,growth inhibition,[13]; at 3.7 µM,4%
same,growth inhibition,[13]; at 11.0 µM,12%
same,growth inhibition,[13]; at 33.0 µM,96% (active)
same,growth inhibition,[13]; at 100.0 µM,99% (active)
same,growth inhibition,[14]; at 1.2 µM,1%
same,growth inhibition,[14]; at 3.7 µM,6%
same,growth inhibition,[14]; at 11.0 µM,29%
same,growth inhibition,[14]; at 33.0 µM,99% (active)
same,growth inhibition,[14]; at 100.0 µM,99% (active)
same,growth inhibition,[15]; [17],16%
same,growth inhibition,[15]; [18],99% (active)
same,growth inhibition,[15]; at 50.0 µM,99.3% (active)
same,growth inhibition,[16]; at 1.2 µM,0%
same,growth inhibition,[16]; at 3.7 µM,3%
same,growth inhibition,[16]; at 11.0 µM,24%
same,growth inhibition,[16]; at 33.0 µM,99% (active)
same,growth inhibition,[16]; at 100.0 µM,99% (active)
